# Screening results as filed in PubChem.
# hgDAF-12 ag: hgDAF-12 agonism, primary luciferase screen | HEK293 GAL4-hgDAF12 UAS-luciferase reporter, agonist luminescence; normalized to butyrate control | activation, % at 6.8 µM | 370,000 tested, 1.8% active | AID 687014;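 active = activation above a cutoff set at the mean of all screened compounds plus 3 SD, cut at about 10% in these data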;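 note: 0% = DMSO wells and 100% = sodium butyrate wells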
# DAX1 inh-1: blocks DAX1 repression of SF-1 activated StAR promoter | HEK293T StAR-luciferase reporter, SF-1/DAX-1 repression relief | inhibition, % at 6.8 µM | 370,000 tested, 1.1% active | AID 652010;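 active = inhibition above the mean over all tested compounds plus 3 SD, cut at about 3.6% in these data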;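 note: 0% = DAX-1 cells with DMSO and 100% = cells lacking DAX-1 with DMSO; higher inhibition means more luminescence from relief of DAX-1 repression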
# hcDAF-12 act: H. contortus DAF-12 activation, primary screen; activation, % at 6.8 µM; 370,000 tested, 1.4% active; HEK293 hcDAF-12 lit1-tk-luc reporter, luminescence; 0% DMSO, 100% Δ7-dafachronic acid; AID 652067;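 active = activation above the mean of all tested compounds plus 3 SD, cut at about 5.5% in these data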;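 note: 100% = response to 3 µM Δ7-dafachronic acid high control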
# ssDAF-12 act: S. stercoralis DAF-12 activation, primary screen; HEK293 ssDAF-12/GRIP1 lit1-tk-luc reporter, luminescence; % of 3 µM dafachronic acid response; activation, % at 6.8 µM; AID 652126; 370,000 tested, 1% active;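 active = activation above the mean over all tested compounds plus 3 SD, cut at about 0.9% in these data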;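 note: 0% = DMSO-only wells and 100% = 3 µM delta7-dafachronic acid wells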
# DAX1 inh-2: inhibits human nuclear receptor DAX1; 340,000 tested, 0.99% active; P51843; HEK293 Gal4-DAX1 luciferase reporter, luminescence; inhibition, % at 6.75 µM;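 active = inhibition above the mean over all tested compounds plus 3 SD, cut at about 4.2% in these data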;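 note: 0% = DAX1-transfected cells with DMSO and 100% = empty-vector control cells with DMSO; inhibition shows as a rise in luminescence from relieved DAX1 repression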
# Target sequence (P51843 207-470 limits assumed): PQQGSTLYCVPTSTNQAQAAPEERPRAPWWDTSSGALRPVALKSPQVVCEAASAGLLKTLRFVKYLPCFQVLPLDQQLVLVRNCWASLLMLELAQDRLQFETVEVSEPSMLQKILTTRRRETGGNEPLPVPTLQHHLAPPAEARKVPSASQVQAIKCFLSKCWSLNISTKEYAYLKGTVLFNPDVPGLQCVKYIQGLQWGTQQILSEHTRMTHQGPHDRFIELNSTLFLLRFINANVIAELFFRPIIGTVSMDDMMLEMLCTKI
# LXR ag: counter-screen for hcDAF-12 agonists: agonists of human LXR-beta; 3,400 tested, under 10 active; shares compounds with hcDAF-12 act; activation, % at 6.8 µM; HEK293 Gal4-LXR tk-luc reporter, luminescence, 24 h; normalized: DMSO 0%, positive control 100%; AID 743027;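 active = mean percent activation of the reporter above a cutoff set as the average over tested compounds plus their standard deviation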
# Target sequence (P55055 whole entry, looked up, the tested form may be a part): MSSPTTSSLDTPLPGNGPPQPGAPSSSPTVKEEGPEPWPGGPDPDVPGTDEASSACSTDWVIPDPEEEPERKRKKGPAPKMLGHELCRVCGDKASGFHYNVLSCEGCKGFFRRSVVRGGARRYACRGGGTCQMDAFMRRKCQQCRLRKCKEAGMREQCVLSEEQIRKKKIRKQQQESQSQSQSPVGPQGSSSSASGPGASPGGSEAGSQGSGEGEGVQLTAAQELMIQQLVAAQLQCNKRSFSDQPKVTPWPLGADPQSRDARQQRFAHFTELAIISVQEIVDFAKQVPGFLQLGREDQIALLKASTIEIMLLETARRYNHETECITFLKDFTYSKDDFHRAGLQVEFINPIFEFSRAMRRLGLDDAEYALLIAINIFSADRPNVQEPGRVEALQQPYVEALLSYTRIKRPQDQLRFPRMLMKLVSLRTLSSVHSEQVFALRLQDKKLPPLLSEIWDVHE
# hcDAF12 ag: hcDAF-12 agonism, confirmation assay. 3,400 tested, 61% active. HEK293 hcDAF-12 lit1-tk-luc reporter, luminescence; % of Δ7-dafachronic acid response. AID 743032. shares compounds with hcDAF-12 act. activation, % at 6.8 µM;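 active = mean activation across triplicate tests above the threshold derived from the earlier primary screen, cut at about 5.5% in these data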;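 note: 0% = DMSO only wells and 100% = 3 µM Δ7-dafachronic acid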
# hgDAF12 conf: hgDAF-12 agonism, confirmation assay; shares compounds with hgDAF-12 ag; HEK293 GAL4-hgDAF12 luciferase reporter, agonist mode; percent of butyrate response; activation, % at 6.8 µM; 3,300 tested, 80% active; AID 743050;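 active = mean activation over triplicate wells above the hit cutoff derived from the earlier primary screen, cut at about 11% in these data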;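 note: 0% = DMSO low control and 100% = 2 mM sodium butyrate high control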
# LXR ag 2: LXR-beta agonism as DAF-12 counter-screen; shares compounds with hgDAF-12 ag; HEK293 Gal4-LXR luciferase reporter, 24 h; activation, % at 6.8 µM; 3,300 tested, under 10 active;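 active = mean activation of the triplicate above a set limit carried over from the primary screen, none filed active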
# Active calls of the source: *; . = not tested or not shown. Hits are enriched below; roughly 4.1% of the tested compounds scored in any of these assays.
SMILES,hgDAF-12 ag,DAX1 inh-1,hcDAF-12 act,ssDAF-12 act,DAX1 inh-2,LXR ag,hcDAF12 ag,hgDAF12 conf,LXR ag 2
O=c1c2cc(F)ccc2[nH]c(=S)n1CCCN1CCOCC1,-1.6,0.1,10.6*,-2.0,4.0,-0.2,-0.7,.,.
CN(C)S(=O)(=O)c1ccc(C(=O)Nc2nnc(SCC(=O)NCC3CCCO3)s2)cc1 (stereo unspecified),3.9,1.7,0.9,-0.4,-0.1,.,.,.,.
N/C(=N\OC(=O)/C=C/c1ccccc1)c1ccccc1,17.4*,4.3*,1.7,0.6,3.1,.,.,14.5*,0.7
Cc1ccc(NC(=O)OC2CC3CC2[C@H]2CCCCN2C3)cc1C (stereo partly specified),7.5,0.4,0.2,-1.1,.,.,.,.,.
Nc1c(-c2cccs2)cnc2c(-c3ccc(F)cc3)cnn12,15.8*,2.5,9.0*,1.0*,2.0,2.3,6.6*,24.7*,1.4
Cn1c(=O)c(C(=O)Nc2ccccn2)c(O)c2ccccc21,16.6*,3.9*,13.8*,3.0*,3.7,1.9,18.4*,24.5*,1.2
CCn1c2ccc(F)cc2c2nc3ccccc3nc21,1.6,0.1,0.6,-1.0,0.3,.,.,.,.
COC(=O)[C@]12C[C@H](CC(=O)NCc3cccc4ccccc34)C(=O)N(Cc3ccc(Cl)cc3Cl)C1=C[C@H](C(C)(C)C)O[C@@H]2C,0.5,-1.2,0.7,-1.4,.,.,.,.,.
COc1cccc(/C=N/Nc2ccc([N+](=O)[O-])cc2)c1O,24.6*,1.2,7.3*,0.8,2.1,1.6,7.2*,20.9*,1.0
O=C(N/N=C/c1cccnc1)c1[nH]ncc1Br,13.4*,1.2,6.8*,-0.4,-0.1,0.0,1.4,4.7,0.1
O=C1/C(=C\c2cccs2)Sc2ccc3ccccc3c21,15.5*,4.0*,21.8*,6.4*,5.2*,1.9,18.8*,30.6*,1.4
O=[N+]([O-])c1ccc(/C=C/c2ccc3ccccc3n2)cc1,23.7*,3.8*,10.6*,1.0*,-1.7,1.5,9.7*,13.4*,1.0
Cn1cccc1C=NNC(=O)c1cc(-c2ccc(Cl)cc2)n[nH]1,4.4,0.3,-1.1,-1.4,.,.,.,.,.
CC(=C/c1ccccc1)/C=N/NC(=O)c1cccs1,19.5*,2.2,7.8*,-0.6,.,1.8,8.2*,14.9*,0.9
Cc1ccc(Cl)c(N/C=C/C(=O)c2ccccc2)c1,14.9*,2.7,13.3*,2.9*,3.0,1.7,16.1*,25.6*,1.0
COC(=O)c1cc(-c2cc3ccccc3o2)c(=O)n2c1CCC2,3.8,0.3,1.9,-0.1,.,.,.,.,.
CCC(C)c1ccc(OCc2ccc(C(=O)O)o2)cc1 (stereo unspecified),15.3*,3.2,10.3*,0.8,-3.7,1.4,8.7*,22.1*,1.0
O=C(Nc1nc(=O)c2ccccc2s1)c1ccccc1,9.4,2.4,4.5,-0.1,1.1,.,.,.,.
COCC(C)Nc1ncnc2c1cnn2-c1ccc(Cl)cc1 (stereo unspecified),17.8*,4.0*,5.8*,0.5,1.0,.,.,10.7*,1.0
O=C(CCc1ccccc1)N[C@H]1[C@@H](OC(=O)c2ccco2)CCC[C@]12C(=O)N(Cc1ccccc1)c1ccccc12,0.0,-0.3,-1.2,-1.3,.,.,.,.,.
COc1ccc(S(=O)(=O)Nc2c(C(=O)O)[nH]c3ccccc23)cc1OC,6.2,0.3,7.9*,2.0*,-0.2,0.1,5.2,.,.
Cc1ccc(NC(=O)COc2ccc3oc4c(c3c2)CCCC4)nc1,1.1,-1.0,-1.7,-1.2,-0.7,.,.,.,.
Cc1ccc(-c2nnc(NC(=O)COc3ccc(F)cc3Cl)o2)cc1C,2.3,.,-0.5,-0.9,.,.,.,.,.
O=C(COc1ccc2ccccc2c1)Nc1nccs1,19.1*,3.6*,6.7*,-0.4,-1.2,1.7,7.2*,18.1*,1.2
CSc1nnc(-c2ccccc2)c(-c2ccccc2)n1,-2.0,0.2,-1.6,-1.8,0.0,.,.,.,.
SMILES,hgDAF-12 ag,DAX1 inh-1,hcDAF-12 act,ssDAF-12 act,DAX1 inh-2,LXR ag,hcDAF12 ag,hgDAF12 conf,LXR ag 2
COc1ccc2c(c1)CC/C(=C/c1ccco1)C2=O,15.6*,4.2*,8.6*,0.2,2.3,1.9,6.2*,15.7*,0.9
CC(C)(C)c1ccc(C#C[C@@H]2C=C[C@H]3OC(=O)CC/C=C/CCC(=O)OC[C@H]3O2)cc1,-0.9,1.0,0.5,-1.1,.,.,.,.,.
O=C(Nc1ccon1)c1ccc(OC2CCCC2)cc1,14.4*,4.5*,7.2*,0.4,0.1,1.1,4.6,14.4*,0.7
Brc1cccc(-c2n[nH]c(-c3ccccc3)n2)c1,14.2*,3.4,11.7*,1.8*,1.8,1.4,9.6*,21.4*,0.8
CCOC(=O)c1ccc(NC(=O)CSc2nnc(-c3cc(-c4ccccc4)n[nH]3)n2N)cc1,3.0,-1.6,2.6,-1.6,.,.,.,.,.
O=C(CCc1nnc(CCCc2ccccc2)o1)NC(C1CC1)C1CC1,16.3*,1.8,7.3*,0.9,5.0*,0.7,4.2,15.3*,0.6
CC(=O)Nc1cccc(/C(C)=N/NC(=O)c2ccc(NS(=O)(=O)c3cccs3)cc2)c1,2.7,1.1,-0.2,-1.3,0.9,.,.,.,.
Cn1nc(-c2ccc(Cl)cc2)c2cc(C(=O)NCCCN3CCOCC3)sc21,.,.,.,.,2.7,.,.,.,.
Clc1ccc(-c2ccnc3nc(N4CCOCC4)nn23)c(Cl)c1,1.9,0.1,-1.1,-1.9,2.5,.,.,.,.
Cc1ccccc1C(=O)Nn1cnc2ccccc2c1=O,15.1*,1.0,9.8*,1.7*,1.1,0.3,8.6*,7.7,0.2
C=CCn1c(SCc2cccc(C(F)(F)F)c2)nnc1-c1ccc(OC)cc1,1.0,-1.0,-3.1,-1.9,.,.,.,.,.
CCOC(=O)C1CCN(C(=O)c2cc3ccc(OC)cc3[nH]2)CC1,2.1,0.9,3.3,0.0,1.0,.,.,.,.
CC(C)[C@H](NC(=O)c1ccccc1)C(=O)OCC(=O)NCC1CCCO1 (stereo partly specified),1.6,1.6,-1.8,-0.7,0.3,.,.,.,.
CCOC(=O)[C@]12CCCC3=C1N(CCC3)C(=O)[C@@H](CC(=O)N1CCN(C(=O)c3ccco3)CC1)C2,3.9,-0.4,2.0,-0.7,.,.,.,.,.
Clc1ccc(-c2nnc3n2CCCC3)cc1Cl,0.5,0.7,-0.6,-1.2,0.2,.,.,.,.
Cc1ccc(/C=C/c2ccc3cccc(O)c3n2)s1,17.5*,1.5,8.9*,1.5*,3.6,1.4,14.9*,16.1*,0.9
